G9a block: blocks human histone lysine methyltransferase G9a; Q96KQ7; G9a H3K9 monomethylation, AlphaScreen, 2 h; Potency, µM (series often up to 102 µM), most hits filed as inhibitors; 350,000 compounds, 8.8% hits; AID 504332; also: nearly all actives have a fitted effect of over 75% in size
Target sequence (Q96KQ7 913-1193 limits assumed): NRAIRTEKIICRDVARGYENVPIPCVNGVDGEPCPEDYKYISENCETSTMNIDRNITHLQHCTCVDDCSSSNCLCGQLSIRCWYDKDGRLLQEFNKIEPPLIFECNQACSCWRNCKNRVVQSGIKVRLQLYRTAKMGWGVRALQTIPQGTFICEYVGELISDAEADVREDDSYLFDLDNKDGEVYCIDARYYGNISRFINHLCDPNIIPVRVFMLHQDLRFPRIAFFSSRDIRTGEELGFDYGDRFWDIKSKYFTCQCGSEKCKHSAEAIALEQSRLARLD
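AlphaScreen detection with an anti-monomethyl H3K9 antibody quantified product after a 2 h room-temperature reaction containing 500 nM biotinylated H3K9 peptide, 20 µM SAM and 20 nM enzyme, which had been preincubated 15 min with compound.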
Sfp inh: Sfp phosphopantetheinyl transferase inhibition | Potency, µM, hits mostly inhibitors | 310,000 compounds, 3.5% hits | AID 1490 | Biochemical Sfp PPTase activity, qHTS;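 also: the enzyme is Sfp with the accession as filed and its product quenches rhodamine fluorescence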
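With Hepes-Na pH 7.6 buffer containing 10 mM MgCl2, Sfp (15 nM) modified BHQ-2-YbbR (12.5 uM) using rhodamine-CoA (5 uM). Two reads 30 minutes apart at 525/598 nm yielded each well's rate.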
JMJD2A Tudor inh: blocks the human JMJD2A Tudor domain; AlphaScreen JMJD2A-Tudor / H3K4me3 peptide binding; Potency, µM (highest dose often 114 µM), most hits filed as inhibitors; 390,000 compounds, 4.4% hits; also: nearly all actives have a fitted effect of over 50% in size
HP1b chromo inh: HP1-beta chromodomain-methylated histone interaction inhibition; AlphaScreen HP1-beta / biotin-H3K9me3 peptide binding; 390,000 compounds, 0.56% hits; Potency, µM (top dose mostly 114 µM), usual class: inhibitors; AID 540317; P83916; also: nearly all actives have a fitted effect of over 70% in size
Target sequence (P83916 whole entry, looked up): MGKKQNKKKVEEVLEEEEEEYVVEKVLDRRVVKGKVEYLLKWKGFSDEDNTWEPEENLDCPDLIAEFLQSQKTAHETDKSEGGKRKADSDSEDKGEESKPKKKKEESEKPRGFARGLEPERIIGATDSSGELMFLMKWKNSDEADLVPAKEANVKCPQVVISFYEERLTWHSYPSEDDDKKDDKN
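Compound inhibition of the preformed complex between 50 nM HP1-beta and 50 nM biotinylated H3K9me3 peptide was read by AlphaScreen. Buffer was PBS pH 7.4 with 0.01% Tween-20. Incubations ran 30 min at room temperature, with 10 ug/mL donor/acceptor beads.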
BAZ2B block: inhibitors of human BAZ2B bromodomain. Q9UIF8. AlphaScreen BAZ2B-H3K14Ac peptide displacement. Potency, µM (doses to about 114 µM), hits mostly inhibitors. 360,000 compounds, 4.4% hits; also: nearly all actives have a fitted effect of over 60% in size
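AlphaScreen displacement: compounds (up to 110uM) incubated 30 min at room temperature with a preformed 50 nM BAZ2B/50 nM biotinylated H3K14Ac peptide complex in PBS pH 7.4 with Tween-20. Donor and acceptor beads at 10 ug/mL final added, 20 min light-protected before reading.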
Numbers stand for hits; i = inactive; ? = inconclusive; nt = not tested or not shown; [ ] = remark or other dose. A selection: hits, their analogues and other compounds. The true share with any hit is near 12%. Calls follow the shape of the dose curve; as a rule, active = well fitted curve in the direction sought with a large enough effect; inconclusive = small, poorly fitted or top-dose-only effect, or another doubt; inactive = no such curve, though single readings can be large; an effect the other way counts as inactive or inconclusive.

SMILES | G9a block | Sfp inh | JMJD2A Tudor inh | HP1b chromo inh | BAZ2B block
O=c1c2cnn(-c3ccc(F)cc3)c2ncn1Cc1cccc(Cl)c1 | i | nt | i | i | i
CC(C)(C)NC[C@@H](O)c1ccc(O)c(CO)n1 | i | i | nt | nt | nt
CCOC(=O)C1=C(CSc2nc(-c3ccccc3)ccc2C#N)OC(N)=C(C#N)C1c1ccccc1 (centres undefined) | ? | i | i | i | i
COC(=O)CNC(=O)C1Nc2ccccc2C2C=CCC12 (centres undefined) | nt | nt | 56.2µM | i | nt
Cc1nc2ccccn2c1C(=O)NNC(=S)Nc1ccc(Cl)cc1 | 1.3µM | i | ? | i | i
CCOC(=O)c1c(NC(=O)CCN2CCOCC2)sc(C)c1-c1ccccc1 | ? | i | ? | i | i
CC1(C)Cc2c(cnn2-c2ccc(F)cc2)C(NC(=O)C2=NNC(=O)CC2)C1 (centres undefined) | i | i | 16µM | i | i
COc1ccc(Nc2ncnc3sccc23)cc1 | 45µM | i | i | i | i
COc1ccc2sc(-c3ccccc3OC)c(C#CCCO)c2c1 | i[0.501 µM] | nt | i | i | 79.4µM
Cc1nonc1NC(=O)CSc1cn[nH]n1 | 50.1µM | i | i | i | i
COc1ccc2c(c1)c(=O)oc1cc(OCC(=O)NC3CC3)ccc12 | ? | i | i | i | ?
Cc1ccccc1CSc1nccn1-c1ccccc1 | nt | i | ? | ? | 35.5µM
C=CCc1cc(Cl)ccc1OCCOCCNC(C)(C)C | 25µM | i | 14µM | i | 50µM
c1ccc(CNCCN2CCNCC2)nc1 | i | i | ? | i | 15.8µM
O=[N+]([O-])c1cccc(-c2cnc3ccccc3n2)c1 | i | i | i | i | i
CCCCN(C(=O)c1cc(Cl)nc2ccccc12)c1c(N)n(Cc2ccccc2)c(=O)[nH]c1=O | 50.1µM | nt | i | i | i
COc1cc(NS(=O)(=O)c2ccc3oc(=O)c4ncn(C)c4c3c2)cc(OC)c1 | i | nt | i | i | i
COC(=O)CNc1c(-c2ccccn2)nc2ccc(Br)cn12 | ? | 28.2µM | i | i | ?
CN(C)c1ccnc2sc(C(=O)c3ccc(Br)cc3)c(N)c12 | nt | i | i | i | i
N#CC1=C(N)Oc2cc(O)ccc2C1c1ccncc1 (centres undefined) | ? | i | i[11.4 µM] | i | i
C=CCn1c(C)cc(/C([O-])=C(/C(=S)Nc2ccc(OC(F)F)cc2)[n+]2ccc(N(C)C)cc2)c1C | 39.8µM | i | ? | ? | 44.7µM
CN1/C(=C/c2cccc[n+]2C)Sc2ccccc21 | 25µM | i | ? | i | ?
COc1ccccc1CCC(=O)Nc1ccc(S(=O)(=O)Nc2cc(C)nc(C)n2)cc1 | 50µM | nt | i | i | i
Cc1ccc2[nH]c(O)c(N=Nc3ccccc3C)c2c1 | 8.9µM | 35µM | ? | 71µM | ?
CC(=O)NC1=NN(C(C)=O)C2(S1)C(=O)N(C(C)C)c1ccc(C)cc12 (centres undefined) | 50µM | i | i | i | i
SMILES | G9a block | Sfp inh | JMJD2A Tudor inh | HP1b chromo inh | BAZ2B block
Cc1c(Cl)cccc1NC(=O)CCCCCN1C(=O)CCC1=O | i[12.7 µM] | i | i | i | i
COc1ccccc1CNC(=O)Cn1cc2c(n1)-c1c(oc(C(=O)N3CCOCC3)c1C)CC2 | i | nt | i | i | i
C/C(CCN1CCc2nc(-c3ccccc3)c(-c3ccccc3)cc2C1)=N\OC[C@@H](C)[C@H](OCc1ccccc1)C(C)C | 45µM | i | i | i | i
CCC(=O)N(Cc1cc(=O)[nH]c2ccccc12)c1ccccc1 | nt | i | ? | i | i
CC1C=CC(C)C(C(=O)O)C1C(=O)O (centres undefined) | ? | i | 44.7µM | i | 50.1µM
CN(C)CCNCCCOc1ccccc1-c1ccccc1 | 8.9µM | 50µM | nt | nt | 40µM
CCNc1ncc2nc(-c3cc(F)cc(F)c3)c(=O)n(Cc3ccc(F)cc3)c2n1 | i[0.501 µM] | i | nt | nt | nt
Oc1ccc(N=Cc2cc(Br)c(N3CCOCC3)o2)cc1 | 14.1µM | 39.8µM | ? | i | i
CC1CN(S(=O)(=O)c2cccc(C(=O)OCC(=O)Nc3ccc4c(c3)OCO4)c2)CC(C)O1 (centres undefined) | 50µM | i | i | i | i
COCCn1c(SCC(=O)NCCc2ccccc2)nnc1-c1ccco1 | 45µM | i | i | i | i
Cc1cc2nc(CS)[nH]c2cc1C | 10µM | 39.8µM | i | i | i
COc1ccc(CCC(=O)N(C)CC(=O)Nc2ccc(N3CCOCC3)cc2)cc1 | i | i | i | i | i
COc1cc(NC(=S)NC(=O)c2ccccc2F)ccc1NC(=O)c1ccco1 | 7.9µM | i | ? | ? | i
COc1ccc(NC(=O)CSc2ccccn2)cc1OC | i | i | i | i | i
CCN(CC)CCNC(=O)c1ccc2c(c1)NC(=O)c1ccccc1S2 | 45µM | i | i | i | i
CCCCCC(=O)N/N=C/c1ccc([N+](=O)[O-])o1 | i | i | i | i | i
CC(C)(C)N(Cc1ccccc1)C(=O)COC(=O)C1CC(=O)N(Cc2ccccc2)C1 (centres undefined) | nt | nt | i | i | nt
COc1ccccc1C(=O)NNC(=S)Nc1ccccc1 | 28µM | i | i | i | i
CCOC(=O)N1CCN(c2cc(=O)n(-c3ccc(C)cc3)c(=O)[nH]2)CC1 | 50µM | i | i | i | nt
COc1ccc(CNc2ncnc3ccc(-c4cccc(NS(C)(=O)=O)c4)cc23)c(OC)c1 | i[0.501 µM] | i | nt | nt | nt
O=C(/C=C/c1ccc([N+](=O)[O-])cc1)NCc1ccccn1 | i | i | i | i | i
CN(C)c1cccc(C(=O)Nc2nc3ccccc3[nH]2)c1 | 50µM | i | 45µM | ? | 35µM
CN(C)c1ccc(-c2nccc(Nc3ccc(F)cc3)n2)cc1 | i[0.501 µM] | ? | nt | nt | nt
Cc1ccc(NC(=O)C2C3C=CC4(O3)C2C(=O)N(CCCN2CCOCC2)C4C(=O)NC2CCCCC2)cc1Cl (centres undefined) | ? | i | i | i | i
COc1cc(C(=O)N2CCN(Cc3ccc4c(c3)OCO4)CC2)cc(OC)c1OC | 20µM | i | 0.89µM | ? | 79µM
CCc1noc(C)c1C(=O)Nc1nc2ccc(S(C)(=O)=O)cc2s1 | 50.1µM | nt | i | i | i

Screening results as filed in PubChem.
